Out of some 39,000 compounds screened, about 3,300 (8.5%) were called active. Many of the other results were omitted from the sample, so actives are more common in it than they were.

The subject of this test is HepG2. Put plainly: cytotoxicity call (relative viability < 0.9). As to conditions: 10 µM.
Consider `C1CC(NC2CCOCC2)CCO1`, for which the cytotoxicity call was “inactive”.

Regarding `CC(C)C[C@H]1C(=O)N2CCC[C@H]2[C@]2(O)O[C@](NC(=O)[C@@H]3C=C4c5cccc6[nH]c(Br)c(c56)C[C@H]4N(C)C3)(C(C)C)C(=O)N12`, the cytotoxicity call is “inactive”. To `C[C@@H]1O[C@@H](OC(=O)Cc2ccccc2)[C@H](O)[C@H](O)[C@H]1O` belongs “inactive”; to `C#CCN(C)C(C)Cc1ccccc1.Cl` (stereo not given), “inactive”; to `CNc1ccc2oc(C[C@H]3O[C@@]4(CC[C@H]3C)O[C@H]([C@H](C)C(=O)c3ccc[nH]3)[C@H](C)C[C@H]4C)nc2c1C(=O)O`, “active”. For `COC12CC(COC(=O)c3cncc(Br)c3)CN(C)C1Cc1cn(C)c3cccc2c13` (stereo not given), the cytotoxicity call was “active”. Next, `COCCCNC(=O)[C@H]1N[C@H]2C[C@@H]1C[C@@H]2F`: “inactive”; `CCN(CC)S(=O)(=O)c1ccc(Cn2nc(C(=O)Nc3ccc(N4CCCCC4)cc3)c3ccccc32)cc1`: “inactive”; `c1ccc2c(c1)[nH]c1cnccc12`: “inactive”.

`CN(C)C(=O)Oc1ccc[n+](C)c1`: the cytotoxicity call was “inactive”.

For the compound `C[C@@H]1[C@H](O)[C@@H](C)/C=C\C=C/CC\C=C/C=C\C=C/C=C\[C@H](O[C@@H]2O[C@H](C)[C@@H](O)[C@H](N)[C@@H]2O)C[C@@H]2O[C@](O)(C[C@@H](O)[C@H](O)CC[C@@H](O)C[C@@H](O)C[C@@H](O)CC(=O)O[C@H]1C)C[C@H](O)[C@H]2C(=O)O`, the cytotoxicity call was “inactive”. Next, `CN1C(=O)NC(=O)/C(=C\C=C\c2ccco2)C1=O`: “inactive”; `COc1cc2c(c(OC)c1OC)-c1ccc(O)c(=O)cc1C(NC(C)=O)CC2` (stereo not given): “inactive”; `CCCCOC(=O)c1ccccc1C(=O)OCCCC`: “active”. To `Cn1cc(CN2C[C@H]3CNC[C@H]3C2)cn1` belongs “inactive”. To `N[C@H]1CNC(=O)C1` belongs “inactive”; to `Oc1ccc(Cl)cc1`, “inactive”.

`COC(C)(C)CCC[C@H](C)C/C=C/C(C)=C/C(=O)OC(C)C`: the cytotoxicity call is “inactive”. As for `CC(=O)[O][PbH2][O]C(C)=O`, the cytotoxicity call was “inactive”. Next, `N#[N+]CC(=O)CC[C@H](N)C(=O)O`: “inactive”; `O=c1n(Cl)c(=O)n(Cl)c(=O)n1Cl`: “inactive”; `NCCc1cccc2ccccc12`: “inactive”. To `O=[N+]([O-])c1ccc([As](=O)(O)O)cc1` [listing 1 of 2 here] belongs “active”; to `O[C@H]1[C@H](O)[C@@H](O)CO[C@H]1NCCc1ccccc1`, “inactive”; to `O=[N+]([O-])c1ccc([As](=O)(O)O)cc1` [listing 2 of 2 here], “inactive”.

Source of the values: the antibiotic and cytotoxicity screens of Wong et al. (2023).
